# Compound activity from PubChem BioAssay.
# HPGD inh = qHTS Assay for Inhibitors of HPGD (15-Hydroxyprostaglandin Dehydrogenase); 15-hydroxyprostaglandin dehydrogenase [NAD(+)] (Homo sapiens), P15428; purified HPGD, NADH fluorescence kinetic, PGE2 substrate; Potency, µM, inactives show at the highest dose activity change, negative = inhibition, actives largely listed as inhibitors; 4.3% of 150,000 active; AID 894, 2007; also: potency is read from the fitted curve at half-maximal effect
#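 20 nM HPGD preincubated 15 min at room temperature with compound in 50 mM Tris-HCl pH 8, 0.01% Tween 20. Started with 1 mM NAD+ and 30 uM prostaglandin E2; NADH fluorescence (360/450 nm) read 5 times over 30-s intervals, last minus first.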
# ALDH1A1 inh = qHTS Assay for Inhibitors of Aldehyde Dehydrogenase 1 (ALDH1A1). Aldehyde dehydrogenase 1A1 (Homo sapiens), P00352. Purified ALDH1A1, NADH fluorescence, propionaldehyde substrate. Potency, µM (doses to about 75.3 µM), for the others: at the highest dose activity, negative = inhibition, hits mostly inhibitors. 7.3% of 220,000 active;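 also: potency is read from the fitted curve at half-maximal effect; plate controls were no enzyme wells and a reference inhibitor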
# Target sequence (P00352 whole entry, looked up): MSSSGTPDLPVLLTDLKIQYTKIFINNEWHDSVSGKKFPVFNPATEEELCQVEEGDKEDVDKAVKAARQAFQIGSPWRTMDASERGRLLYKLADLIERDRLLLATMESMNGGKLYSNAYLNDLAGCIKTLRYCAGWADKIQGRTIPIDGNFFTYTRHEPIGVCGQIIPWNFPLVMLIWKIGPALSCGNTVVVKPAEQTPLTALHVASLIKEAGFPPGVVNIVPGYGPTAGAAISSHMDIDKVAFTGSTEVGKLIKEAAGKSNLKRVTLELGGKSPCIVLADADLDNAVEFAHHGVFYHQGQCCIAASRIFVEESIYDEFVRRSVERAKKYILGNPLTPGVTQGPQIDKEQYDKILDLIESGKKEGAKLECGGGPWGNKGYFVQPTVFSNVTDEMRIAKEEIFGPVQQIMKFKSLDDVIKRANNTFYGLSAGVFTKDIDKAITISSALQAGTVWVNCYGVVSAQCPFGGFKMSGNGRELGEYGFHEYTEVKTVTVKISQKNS
# PNC inhibitor = High Content Assay for Compounds that inhibit the Assembly of the Perinucleolar Compartment; PC3M PTB-GFP, PNC prevalence imaging, 16 h; active compounds read low; activity change (PNC), negative = inhibition, % at 10 µM; 3.1% of 140,000 active; AID 2417, 2010;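 active = readout at or below -70, meaning at least 70% loss of cells showing the perinucleolar compartment, a nuclear body marking cancer cells; inconclusive = readout between -30 and a set limit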;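 also: plate controls were DMSO wells for no effect and camptothecin positive control wells for full effect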
#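 PC3M cells stably expressing PTB-GFP, 750–1000 cells/well, treated 16 h at 37 °C with compound (23 nl of library stock), in duplicate. After paraformaldehyde fixation and Hoechst stain, imaged at 20x; PNC prevalence scored by image analysis.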
# The depositor's hits bear a star; ? = inconclusive; . = not tested or not shown; [ ] = another dose, or the depositor's remark. Compounds with a hit are over-represented: about 11% of the library has one in this group of screens. Unless noted, calls follow the shape of the dose curve; as a rule, active = well fitted inhibition curve with a large enough effect (not every such curve was filed as active); inconclusive = small, poorly fitted or top-dose-only effect, or another doubt; inactive = no such curve, though single readings can be large or run the other way. Unless noted, % is scaled to controls: 0 for no effect and ±100 for the full control effect.
SMILES,HPGD inh,ALDH1A1 inh,PNC inhibitor
COc1cccc(NC(=O)CSc2ncnc3c2oc2ccccc23)c1,-14%,-3%,-26
CCOC(=O)c1c(C)nc2sc3c(c2c1-c1ccc(OC)cc1)NC(c1ccc(OC)cc1)NC3=O (centres undefined),-23%,-2%,-15
CCCCCCN,-9%,-3%,.
CC(C)(C)NC(=O)C(c1ccccn1)N(C(=O)C1CSC(=O)C1)c1ccccc1F (centres undefined),.,-1%,.
NNC(=O)c1ccncc1,-12%,-3%,17
O=C(COc1ccc(Cl)cc1Cl)Nc1ccc2nc3n(c(=O)c2c1)CCCC3,10µM*,?,-11
O=C(O)/C=C/C(=O)Nc1ccccc1-c1ccccc1,28µM*,?,-109*
CC(C(=O)OCC(=O)Nc1ccc(S(=O)(=O)N2CCCCC2)cc1)N1C(=O)c2ccccc2C1=O (centres undefined),-9%,-8%,13
CCCC12CN3CC(C)(CN(C1)C3c1ccc3c(c1)OCO3)C2=O (centres undefined),-6%,2µM*,1
CC1(C(=O)OCc2cc(=O)n3cc(Br)ccc3n2)CC1(Cl)Cl (centres undefined),.,20µM*,.
CCOc1ccc2nc(NC(=O)c3cccnc3)sc2c1,-15%,9%,-108*
CCN(CC)S(=O)(=O)c1ccc2c(c1)nc(CCC(=O)Nc1ccc(N3CCOCC3)cc1)n2C,.,4%,.
COc1cc(C(N)=O)cc(Cl)c1OC,.,1%,.
O=C(NCCN1C(=O)S/C(=C/c2cccnc2)C1=O)C1CC(=O)N(Cc2ccccc2)C1 (centres undefined),.,5%,.
CC(C)(C)NC(=O)CSCc1c(Cl)cccc1Cl,25µM*,5%,?
O=C(NC(c1ccccc1)c1ccccc1)C1CCCO1 (centres undefined),.,0%,.
CC(=O)N(c1ccccc1)c1nc(/C=C/C(=O)Nc2c(C)cc(C)cc2C)cs1,-6%,5%,19
COC(=O)CC1C(=O)NCCN1C(=O)CSc1nc2cc(Cl)ccc2o1 (centres undefined),.,1%,.
Clc1ccc(OCCCNCc2ccccc2)c(Br)c1,-10%,-9%,-89*
CCN(CC)S(=O)(=O)c1ccc(NC2c3ccccc3C(=O)N2c2ccc(C)cn2)cc1 (centres undefined),-12%,18µM*,8
O=C1C[C@@H](O)[C@@H](O)[C@H]2[C@@H]3C(=O)N(C4CCCCC4)C(=O)[C@@H]3CC[C@H]12,.,-13%[13.5 µM],.
CC1=C(C(=O)OCC(C)C)C(c2ccc(F)cc2)NC(=O)N1 (centres undefined),-7%,1%,32
[O-][N+](=Nc1ccccc1)c1ccccc1,1%,-6%,.
CCn1c(O)c(N=NC(=O)CNc2cccc(C)c2)c2ccccc21,-11%,28µM*,?
Cc1cc(C(C#N)c2ccccc2F)n2ncnc2n1 (centres undefined),.,16µM*,.
SMILES,HPGD inh,ALDH1A1 inh,PNC inhibitor
COc1ccccc1-n1cc([C@@H]2C[C@H]3CN(c4ccccc4)C(=O)[C@]34CCCN24)cn1,.,5%,.
CCOC(=O)C1(CCc2ccccc2)CCN(C(=O)CN2C(=O)CSC2=O)CC1,.,5%,.
CCC(C)(C(=O)NC1CCCCC1)N(C(=O)CC1NC(=O)NC1=O)c1c(C)n(C)n(-c2ccccc2)c1=O (centres undefined),.,5%,.
CCN(c1ccccc1)S(=O)(=O)c1ccc(Cl)c(C(=O)N(CC2CCCO2)C2CCS(=O)(=O)C2)c1 (centres undefined),.,-14%,.
CCC(=O)N1N=C(c2c(-c3ccccc3)c3cc(Cl)ccc3[nH]c2=O)CC1c1ccco1 (centres undefined),.,?,-82*
COc1cccc(NC(=S)N(Cc2ccc(Cl)cc2)Cc2ccc(C(=O)O)cc2)c1,.,-9%,.
Cc1ccc(NC(=O)N/C=C/c2ccc(Cl)cc2)cc1,-14%,22µM*,57
O=C(O)c1ccc(N=C2SCC(=O)N2Cc2ccccc2)cc1,.,13µM*,.
Cc1ccc(-c2cc(C(=O)N3CCN(C(=O)c4ccco4)CC3)no2)cc1,-8%,-2%,10
COc1ccc(CCNC(=O)c2cc(-c3ccco3)on2)cc1OC,.,-9%,.
COC(=O)[C@@H]1C[C@@H]2CC[C@@H](O)C[C@@H]2N1Cc1ccc(C)s1,-8%,2%,.
CCOC(=O)N1CCC(NC(=O)CC(NS(=O)(=O)c2ccc(C)cc2)c2ccco2)CC1 (centres undefined),-3%,-13%,0
COC(=O)C1(CC(C)C)C=C2C(=C(c3ccccc3)C(=O)C2C)CN1 (centres undefined),?,-11%,.
CC(C)(C)NC(=S)NCc1ccncc1,.,5%,.
Cc1ccc(C)c(C(=N)c2ccccc2Cc2ccccc2)c1,2%,8%[13.5 µM],.
CCn1c(CCCCc2n[nH]c(=S)n2CC)n[nH]c1=S,.,7%,.
O=C(COC(=O)C1CC(=O)N(Cc2ccco2)C1)c1ccc(OC(=O)c2ccco2)cc1 (centres undefined),18µM*,1.6µM*,-11
Cc1ccc(-c2c(C#N)c(N)n3c(nc4ccccc43)c2C#N)cc1,?,19µM*,14
CS(=O)(=O)NN1C(=O)c2ccccc2NC1c1c[nH]c2ccccc12 (centres undefined),-21%,?,-28
Cc1sc2ncn(CC(=O)N3CCCCC3)c(=O)c2c1C,.,5%,.
NCCC[C@@H](CC(=O)N[C@@H]1CCCC[C@H]1C(=O)N[C@H](CC(=O)N[C@@H](CCC(=O)O)CC(=O)O)Cc1ccccc1)NC(=O)C[C@H](CO)NC(=O)[C@@H]1CCCC[C@H]1N,-1%,-9%,.
O=S(=O)(NCCOCC(F)(F)F)c1ccc2oc3ccccc3c2c1,?,8.9µM*,17
CC(C)CCNC(=O)c1ccc(CSCc2cccc(F)c2)o1,14µM*,?,-3
CC1CCCCN1CCn1c(=S)[nH]c2cc3c(cc2c1=O)OCO3 (centres undefined),.,3%,.
CC1=CCC2C(=O)N(c3ccccc3OC(=O)c3ccccc3F)C(=O)C2C1 (centres undefined),-11%,9%,7
SMILES,HPGD inh,ALDH1A1 inh,PNC inhibitor
Cc1ccccc1C1c2[nH]c3ccccc3c2CCN1C(=O)c1ccc(=O)n(C)n1 (centres undefined),.,32µM*,.
COc1ccc(NC(=O)CSc2ncnc3c2cnn3Cc2ccccc2)cc1OC,4%,?,42
CCOC(=O)c1cc[n+](CC(=O)c2ccc(F)cc2)cc1,-9%,?,-20
C#CCCCO/N=C1/C[C@@H](O)[C@@H](O)[C@@H]2[C@@H]3C(=O)N(Cc4ccccc4)C(=O)[C@H]3CC[C@@H]12,.,15%[13.5 µM],.
CN(C)C(=O)CCSc1nnc(-c2ccncc2)o1,.,5%,.
CCCCCCN(C(=O)CCCCCN1C(=O)NC(c2ccc3ccccc3c2)C(C(=O)OCc2ccccc2)=C1C)C(C(=O)NCCCC)c1ccc(OCC(=O)OC)c(C(=O)OC)c1 (centres undefined),-12%,-8%,.
CC(=O)Oc1cccc(N2C(=O)C3C4C=CC(C4=C(C)C)C3C2=O)c1 (centres undefined),-11%,7.1µM*,-18
CN(C)S(=O)(=O)c1ccc(NC(=O)C2CC3C=CC2C3)cc1 (centres undefined),-17%,-3%,?
COC(=O)CC1C(C)(C)C2(O)OC34CC2C(=O)[C@@]1(C)C3CC[C@]1(C)C4=CC(=O)OC1c1ccoc1 (some centres undefined),?,9%,.
Cc1ccc(C(=O)OCC(=O)Nc2ccc3c(c2)OCO3)o1,-6%,-1%,-100*
CCOC(=O)c1ccc(-c2ccc(-c3cc(=O)oc4cc(OC)c(OC)c(OC)c34)cc2)cc1,-6%,-6%,.
CCOC(=O)C1CCCN(C(=O)c2ccc(OCC)cc2)C1 (centres undefined),14µM*,-12%,-15
COCCCNC(=O)c1cc(S(=O)(=O)N2CCOCC2)ccc1SCc1cccc(OC)c1OC,.,-4%,.
Brc1ccccc1OCCCCCN1CCOCC1,.,11µM*,.
COc1cc2nc(CN(C)Cc3ccc(OC)c(OC)c3OC)[nH]c(=O)c2cc1OC,.,-3%,.
CC(C)(C)C1CCC(C(=O)OCC(=O)Nc2ccc3[nH]c(=O)[nH]c3c2)CC1 (centres undefined),.,8%,.
CC(C)(C)Nc1nc(OCC(F)(F)F)nc(OCC(F)(F)F)n1,-3%,4%,-107*
